PubChem BioAssay (NCATS)
Inconclusive results are not listed. A call without a number means that no potency is given here. Calls of active or inactive are those of the source. Calls come from the whole dose curve; as a rule, active = well fitted inhibition curve with a large enough effect; inconclusive = small, poorly fitted or top-dose-only effect; inactive = flat fitted curve, though single readings scatter.
Potency is the fitted concentration of half-maximal effect.

Test: P-glycoprotein substrates identified in KB-8-5-11 adenocarcinoma cell line, qHTS therapeutic library screen (AID 1346987); note: nearly all actives have a fitted effect of over 65% in size
Details: KB-8-5-11 (P-gp overexpressing) viability, CellTiter-Glo, 72 h; series mostly up to 44.5 µM
How it was run: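 Luminescence from CellTiter-Glo, read 5 min after addition, quantified survival of KB-8-5-11 (P-gp-overexpressing) cells exposed to compounds for 72 h. AC50 was derived from concentration-response curves.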
For `CO[C@@H]1[C@H](O)[C@@H](O[C@@H]2C[C@H]3CC[C@@H]4C(CC[C@]5(C)[C@@H](C6=CC(=O)OC6)CC[C@]45O)[C@@]3(C)[C@H](O)C2)O[C@H](C)[C@@H]1O[C@@H]1O[C@H](CO)[C@@H](O)[C@H](O)[C@H]1O` (stereo partly specified), the Potency was 385 nM (active). In the case of `N#C[C@@H](O[C@@H]1O[C@H](CO[C@@H]2O[C@H](CO)[C@@H](O)[C@H](O)[C@H]2O)[C@@H](O)[C@H](O)[C@H]1O)c1ccccc1`, the Potency was “inactive”. With `COC(=O)C1(C)CCC(=O)C2(C)c3c(O)cc(C(C)C)cc3C(O)C(OC(C)=O)C12` (stereo unspecified) the Potency was “inactive”. In the case of `CN1CCCC1CCOC(c1cc2nccc(C(=O)O)c2[nH]1)c1ccccc1Cl` (stereo unspecified), the Potency was “inactive”. With `CC[C@H]1CN2CC[C@H]1C[C@H]2[C@H](O)c1ccnc2ccc(OC)cc12` the Potency was “inactive”. In the case of `C=C1[C@@H]2CC[C@@]3(C)[C@H](c4ccoc4)OC(=O)C[C@]13O[C@H]1CC(=O)C(C)(C)[C@H](C(OC(C)=O)C(=O)OC)[C@]12C` (stereo partly specified), the Potency was “inactive”. For `CCN1C[C@]2(COC)[C@H](O)C[C@H](OC)[C@]34[C@@H]5C[C@]6(O)[C@H](OC(=O)c7ccccc7)[C@@H]5[C@@](O)([C@H]([C@H](OC)[C@H]23)[C@@H]14)[C@@H](O)[C@@H]6OC`, the Potency was “inactive”. In the case of `CC1=C2C[C@H]3[C@@H](CC=C4C[C@@H](O)CC[C@@]43C)[C@@H]2CC[C@]12O[C@@H]1C[C@H](C)CN[C@H]1[C@H]2C`, the Potency was “inactive”. For `CN[C@H]1[C@H](O)[C@H](O[C@@H]2[C@@H](O)[C@H](O[C@H]3O[C@H]([C@H](C)O)[C@@H](O)[C@H](O)[C@H]3N)[C@@H](N)C[C@H]2N)OC[C@@]1(C)O`, the Potency was “inactive”. With `COC1C(O)C(C)OC(OC2C(CO)O[C@@H](O[C@@H]3CC4CCC5C(CC[C@]6(C)[C@@H](C7=CC(=O)OC7)CC[C@]56O)[C@@]4(C)[C@H](O)C3)C(O)C2O)C1O` (stereo partly specified) the Potency was 544 nM (active). In the case of `CC(C)(O)[C@H]1O[C@H]2CC[C@@]3(C)[C@@](O)(CC[C@H]4Cc5c([nH]c6ccccc56)[C@@]43C)C2=CC1=O`, the Potency was “inactive”. In the case of `OC1(c2ccc(Cl)cc2)c2ccccc2C2=NCCN21` (stereo unspecified), the Potency was “inactive”. With `OCCCCC#Cc1cncc(OC[C@@H]2CCN2)c1` the Potency was “inactive”. With `CCc1[nH]c2ccc(OC)cc2c1CCN(C)C` the Potency was “inactive”. In the case of `Cc1cccc(NC(=O)N[C@@H]2N=C(c3ccccc3)c3ccccc3N(C)C2=O)c1`, the Potency was “inactive”. For `COC1CC(OC2CCC3(C=O)C(CCC4C3CCC3(C)C(C5=CC(=O)OC5)CCC43O)C2)OC(C)C1OC1OC(CO)C(O)C(O)C1O` (stereo unspecified), the Potency was 172 nM (active). With `COC1C(O)C(OC2CCC3(C=O)C(CCC4C3CCC3(C)C(C5=CC(=O)OC5)CCC43O)C2)OC(C)C1OC1OC(CO)C(O)C(O)C1O` (stereo unspecified) the Potency was 432 nM (active). For `C[C@H]1O[C@@H](O[C@H]2C[C@@H](O)[C@]3(CO)C4C(CC[C@]3(O)C2)[C@@]2(O)CC[C@H](C3=CC(=O)OC3)[C@@]2(C)C[C@H]4O)[C@@H](O)[C@@H](O)[C@H]1O` (stereo partly specified), the Potency was 432 nM (active). In the case of `CN(C(=O)Cc1ccccc1)C(CN1CCCC1)c1ccccc1` (stereo unspecified), the Potency was “inactive”. For `COC1CC(OC2CCC3(C)C(CCC4C3CCC3(C)C(C5=CC(=O)OC5)C(OC(C)=O)CC43O)C2)OC(C)C1OC1OC(CO)C(O)C(O)C1O` (stereo unspecified), the Potency was 685 nM (active). For `Clc1ccc(OCC2=NCCN2)cc1Cl`, the Potency was “inactive”. For `N#CC(OC1OC(COC2OC(CO)C(O)C(O)C2O)C(O)C(O)C1O)c1ccccc1` (stereo unspecified), the Potency was “inactive”. With `C[C@]12CC[C@H]3[C@@H]([C@H](O)CC4=CC(=O)CC[C@@]43C)[C@@H]1CC[C@@H]2O` the Potency was “inactive”. For `CC(CCc1ccc(O)cc1)O[C@@H]1O[C@H](CO[C@H]2OC[C@](O)(CO)[C@H]2O)[C@@H](O)[C@H](O)[C@H]1O` (stereo partly specified), the Potency was “inactive”. In the case of `CN1C(=O)c2ccccc2NC(=O)[C@]12O[C@@H]2c1ccccc1`, the Potency was “inactive”. In the case of `COC(=O)[C@@]12C(=O)C(C)C(=O)[C@]1(C)C(C)=C[C@H]1[C@]3(C=O)CC[C@H](OC(C)=O)C(C)(C)[C@H]3CC[C@@]12C` (stereo partly specified), the Potency was “inactive”. In the case of `CC(C)[C@@H](CN1CC[C@@](C)(c2cccc(O)c2)[C@@H](C)C1)NC(=O)[C@H]1Cc2ccc(O)cc2CN1`, the Potency was “inactive”. In the case of `COC1CC(O[C@H]2CC[C@]3(C=O)C4CC[C@]5(C)[C@@H](C6=CC(=O)OC6)CC[C@]5(O)[C@@H]4CC[C@]3(O)C2)OC(C)C1O[C@@H]1O[C@H](CO)[C@@H](O)[C@H](O)[C@H]1O` (stereo partly specified), the Potency was 153 nM (active). In the case of `CC1C/C=C/C(O)C(O)CC/C=C/c2cc(O)cc(O)c2C(=O)O1` (stereo unspecified), the Potency was “inactive”. In the case of `O=C(N1CCOCC1)N1CCN(c2ccc(Cl)cc2)CC1`, the Potency was “inactive”. With `CCC(C)(OC(C)=O)C(=O)O[C@H]1[C@H](OC(C)=O)C[C@@H]2[C@@](C)([C@@H]3C[C@H]4C=CO[C@H]4O3)[C@H](C)C[C@H](OC(C)=O)[C@@]2(COC(C)=O)[C@@]12CO2` (stereo partly specified) the Potency was “inactive”.
